Rows were chosen to be rich in hits. Some 5% of all compounds tested hit in one or more screens of this group.
SENP8 block-1 = SENP8 protease inhibition; Q96LD8; AID 2540; purified SENP8, Z-RLRGG-aminoluciferin cleavage, luminescence; 1.2% of 330,000 active; inhibition, % at 10 µM; in the data active = inhibition above about 50%
SENP6 block = inhibitors of human SENP6 protease | Q9GZR1 | Recombinant SENP6 catalytic domain, aminoluciferin luminescence | inhibition, % at 10 µM | 1.8% of 330,000 active | AID 2599;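 active = inhibition above about 50% at the single tested dose, limit read from the data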;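 note: plate controls were DMSO wells with enzyme for no effect and DMSO wells lacking enzyme for full effect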
Target sequence (Q9GZR1 628-1112 limits assumed): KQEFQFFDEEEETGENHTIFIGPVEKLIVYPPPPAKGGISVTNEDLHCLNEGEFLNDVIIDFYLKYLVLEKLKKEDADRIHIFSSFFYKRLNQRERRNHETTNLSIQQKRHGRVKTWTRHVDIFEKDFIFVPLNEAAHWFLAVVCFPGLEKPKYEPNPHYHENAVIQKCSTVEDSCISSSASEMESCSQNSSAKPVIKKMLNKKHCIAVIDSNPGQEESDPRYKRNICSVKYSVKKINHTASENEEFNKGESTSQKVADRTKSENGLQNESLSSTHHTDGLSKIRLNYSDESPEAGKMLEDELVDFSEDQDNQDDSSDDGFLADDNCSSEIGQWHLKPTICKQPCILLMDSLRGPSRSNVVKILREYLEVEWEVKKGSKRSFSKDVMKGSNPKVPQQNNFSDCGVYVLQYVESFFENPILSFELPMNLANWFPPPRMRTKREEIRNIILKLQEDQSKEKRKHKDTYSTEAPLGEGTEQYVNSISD
SENP7 inh = inhibitors of human SENP7 protease. Q9BQF6. recombinant SENP7, Z-RLRGG-aminoluciferin luminescence, 40 min. 1.5% of 330,000 active. inhibition, % at 5 µM. AID 434973;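 active = inhibition above about 50% at the single test dose, limit read from the data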;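 note: plate controls were DMSO with enzyme for no effect and no enzyme buffer wells for full effect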
AHR act = activates the human aryl hydrocarbon receptor; activation, % at 5 µM; 2.5% of 320,000 active; AHR-responsive luciferase reporter cells, luminescence; P35869; in the data active = activation above about 47%;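 note: 0% = vehicle wells and 100% = reference agonist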
EBI2 antag = blocks human EBI2 receptor beta-arrestin signaling; P32249; EBI2 beta-arrestin recruitment, luminescence, 7a,25-OHC stimulated; inhibition, % at 5 µM; 0.81% of 360,000 active; AID 651636; in the data active = inhibition above about 38%;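 note: enzyme fragment complementation signal reports receptor beta-arrestin coupling in cells; 0% = agonist plus DMSO wells and 100% = wells without agonist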
SENP8 block-2 = blocks human SENP8 cleavage of Nedd8 substrate. Q96LD8. recombinant SENP8, Nedd8 substrate fluorescence. inhibition, % at 20 µM. 0.64% of 360,000 active. AID 602440; in the data active = inhibition mostly above about 40%, no sharp cut-off; inactive = mostly below about 27%
Active calls of the source: *; nt = not tested or not shown.

SMILES	SENP8 block-1	SENP6 block	SENP7 inh	AHR act	EBI2 antag	SENP8 block-2
CC(=O)N1c2ccccc2C2(O)N=C(C)SC12 (stereo unspecified)	12	30	16	51*	-9	-3
CCOc1ccc(Nc2ncnc3ccc([N+](=O)[O-])cc23)cc1	2	2	13	50*	1	18
CCOC(=O)c1c(/N=C/N(C)C)sc(/C=N/Nc2ccccc2)c1-c1ccc(Cl)cc1	2	-8	-3	92*	8	-201
COc1cccc(-n2c(=O)c3c(C)c(C(=O)N(C)C)sc3n(CC(=O)NCC3CCCO3)c2=O)c1 (stereo unspecified)	5	7	3	0	-5	5
CC(C)OC(=O)/C(=C\c1ccc2c(c1)c1ccccc1n2C)NC(=O)c1ccccc1	17	42	30	75*	2	-323
COc1ccc(OC)c(S(=O)(=O)N2CCC(c3nc4ccccc4[nH]3)CC2)c1	-2	-15	8	4	-6	5
O=C(c1ccc(Br)o1)N1CCc2ccccc21	93*	94*	95*	2	nt	nt
Cc1ccnc2nc(C(=O)OCC(=O)NC(=O)NCc3ccco3)nn12	4	-13	7	0	-1	1
N#C/C(=C/c1ccccc1[N+](=O)[O-])c1nc(C2CC2)cs1	-17	-15	-9	71*	-12	14
Oc1ccccc1-c1ccn[nH]1	11	10	6	2	0	4
COc1cc(NC(=O)c2ccccc2)c(OC)cc1Cl	4	-11	-2	69*	3	24
COc1cc2c(cc1NC(=O)CSc1nc3ccc(C)cc3[nH]1)oc1ccccc12	-9	-11	10	57*	nt	nt
Nc1nc2c(s1)CCc1c-2cnn1-c1ccccc1	43	62*	35	13	2	-493
CCn1cc(CN2CCC(n3nccc3NC(=O)c3cccc(F)c3)CC2)cn1	1	-9	0	0	-9	-4
Cn1c(CC(O)c2nc3ccccc3n2C)nc2ccccc21 (stereo unspecified)	nt	nt	nt	nt	-6	-326
O=C(COC(=O)c1ccc(F)c(S(=O)(=O)N2CCOCC2)c1)Nc1ccc(Cl)cn1	nt	nt	nt	nt	-5	14
O=C1c2ccccc2C(=O)C1Cc1cccc2ccccc12	-2	-14	-8	61*	-10	32
CCOc1ccc(CC2S/C(=N/N=C/c3ccco3)NC2=O)cc1 (stereo unspecified)	0	12	-1	2	-2	8
COc1ccccc1N=NC1C(=O)N(C(N)=S)N=C1C (stereo unspecified)	2	-12	5	64*	9	31
CCN(C(=O)CN1C(=O)S/C(=C\C=C\c2ccccc2)C1=O)C1CCS(=O)(=O)C1 (stereo unspecified)	-8	-22	12	-2	2	-24
CCc1ccc(CNC(=O)CCn2ccc3cc(S(=O)(=O)N4CCCC4)ccc32)cc1	-8	-6	-10	3	10	9
Cc1cc(C)c(C(=O)COC(=O)[C@H](C)Nc2ccc(C(F)(F)F)cc2[N+](=O)[O-])c(C)c1	-3	-1	-1	1	-1	14
OCCCNc1nc(-c2ccccc2)nc2c1oc1ccccc12	-14	-7	-7	50*	2	2
COC(=O)c1cc(-c2ccc(C)cc2)n[nH]1	-6	20	16	3	-17	0
Cc1cc(C(=O)COC(=O)c2ccccc2Br)c(C)n1CC1CCCO1 (stereo unspecified)	93*	95*	94*	-3	6	9
SMILES	SENP8 block-1	SENP6 block	SENP7 inh	AHR act	EBI2 antag	SENP8 block-2
COc1ccc(/C=N/NC(=O)c2cc(-c3ccc4c(c3)OCO4)n[nH]2)cc1OC	-9	0	1	73*	-12	-142
COc1c(F)c(F)c(C(=O)Nc2ccccc2N2CCN(C(=O)C(C)C)CC2)c(F)c1F	-3	-46	-5	45	-3	15
C/C(CCc1ccccc1)=N/NC(=O)C(=O)NCc1ccccc1	12	-8	7	2	1	10
CC(C)CC(=O)Nc1cccc(-c2cn3ccsc3n2)c1	-5	-14	1	13	-11	22
Cc1cc(=O)n2nc(N3CCCC(C(=O)Nc4ccc(C)c(C)c4)C3)sc2n1 (stereo unspecified)	0	-10	0	1	-7	12
O=C(O)CN1C(=O)/C(=C\c2cccc(OC(=O)c3ccco3)c2)SC1=S	-16	-1	-5	0	-4	13
CCOC(=O)CSc1ccc(C(=O)Nc2ccc(OC)cc2)cn1	0	5	-1	57*	29	2
C[C@@H]1CN([C@H](C)CO)C(=O)CCCn2nncc2CO[C@@H]1CN(C)C(=O)c1ccc(N2CCN(C)CC2)cc1	nt	nt	nt	nt	1	3
NC(=O)c1cc(Cl)ccc1OCC(=O)Nc1ccc2c(c1)OCO2	-4	3	5	51*	8	-25
O=C(Nc1ccc(NC(=O)c2cc3ccccc3o2)cc1)c1ccco1	-8	-14	-4	-2	24	-34
Cc1cccc(Nc2nc(N)c(C#N)c(CC#N)c2C#N)c1	11	16	12	50*	-6	-126
Clc1ccsc1-c1ccnc(-n2cccc2)n1	-6	-30	4	57*	-2	-30
CCOc1ccccc1NC(=O)Nc1ccccn1	0	-15	4	54*	1	22
CCCCC(=O)Nc1cccc(-c2csc(-c3ccccc3)n2)c1	5	8	5	69*	18	-16
Clc1ccc(-c2ccnc(-n3cccc3)n2)s1	-2	19	0	53*	4	-377
O=C(Cn1cc(C(=O)C(F)(F)F)c2ccccc21)N1CCOCC1	-10	-30	-2	1	-11	3
COc1ccc(C(=O)N/C(=C\c2ccc3c(c2)OCO3)C(=O)Nc2cccc(C(=O)O)c2)cc1	3	8	-4	0	-3	-2
Cc1ccccc1NC(=O)c1sc(NC(=O)COc2ccccc2)c(C#N)c1C	-5	32	33	1	2	-297
C=CCn1c(=N)n(CC(O)COc2ccccc2OC)c2ccccc21 (stereo unspecified)	-6	-10	0	62*	3	-1
O=C1C(C=NCc2ccncc2)=C(O)c2ccccc21	-6	2	-9	38	-1	8
NC(=S)N/N=C/c1ccc(Br)o1	1	-6	-2	-2	1	0
Cc1ccc(N=Nc2cc(C)ccc2O)c(C)c1	25	24	48	nt	2	31
CCN(CC)C(=O)CSc1nc2ncc(Br)cc2[nH]1	-5	9	0	63*	6	22
CCOC(=O)[C@]12CCC=C1N(Cc1ccco1)C(=O)[C@H](CC(=O)NCCCN1CCCC1=O)C2	nt	nt	nt	nt	-10	4
COc1ccc(OC)c(Nc2nc(-c3sc(NC(=O)C(C)(C)C)nc3C)cs2)c1	5	-10	-4	61*	11	-160
Cc1c(C(=O)Nc2c(C)n(C)n(-c3ccccc3)c2=O)oc2ccc(Cl)cc12	-2	-5	6	51*	10	-3

Assay outcomes as filed in PubChem.
